# Among all 39,000 compounds or so, about 3,300 (8.5%) were called active. Shown is part of a subset that was picked to be rich in actives.
# System: HepG2
# Assay: cytotoxicity call (relative viability < 0.9)
# Details: 10 µM
row,SMILES,cytotoxicity call
1,C[C@H](CO)N1C[C@H](C)[C@@H](CN(C)Cc2ccc(C(F)(F)F)cc2)Oc2c(NC(=O)Nc3ccccc3)cccc2C1=O,inactive
2,C[C@@H]1CN([C@@H](C)CO)C(=O)CCCn2nncc2CO[C@H]1CN(C)C(=O)Nc1ccc2c(c1)OCO2,inactive
3,Cc1ccccc1S(=O)(=O)N(C)C[C@@H]1Oc2ccc(NC(=O)Nc3cc(Cl)cc(Cl)c3)cc2CC(=O)N([C@@H](C)CO)C[C@@H]1C,inactive
4,C[C@@H]1CN([C@@H](C)CO)C(=O)c2cc(NC(=O)Nc3ccccc3)ccc2O[C@@H]1CN(C)Cc1ccc(C(=O)Nc2ccccc2N)cc1,active
5,C[C@H](CO)N1C[C@H](C)[C@H](CN(C)S(=O)(=O)c2ccccc2)Oc2ccc(NS(=O)(=O)c3ccc(F)cc3)cc2C1=O,inactive
6,Cc1noc(C)c1S(=O)(=O)Nc1ccc2c(c1)C(=O)N([C@H](C)CO)C[C@@H](C)[C@H](CN(C)Cc1ccc(-c3ccccc3)cc1)O2,inactive
7,C[C@H](CO)N1C[C@H](C)[C@H](CN(C)S(=O)(=O)c2ccc(F)cc2)OCCCC[C@H](C)Oc2ccc(NS(=O)(=O)c3ccc(Cl)cc3)cc2C1=O,inactive
8,CCC(=O)n1ccc(C(=O)N2CCOCC2)n1,inactive
9,C[C@@H]1CN([C@H](C)CO)C(=O)c2cc(NS(=O)(=O)c3ccccc3)ccc2O[C@@H](C)CCCCO[C@H]1CN(C)C(=O)C1CCCCC1,inactive
10,C[C@H](CO)N1C[C@H](C)[C@@H](CN(C)S(=O)(=O)c2ccc(F)cc2)Oc2ncc(Br)cc2C1=O,inactive
11,C[C@@H]1CCCCO[C@H](CN(C)C(=O)c2ccccc2)[C@@H](C)CN([C@H](C)CO)C(=O)c2cc(NS(=O)(=O)c3ccc(Cl)cc3)ccc2O1,inactive
12,C[C@@H]1CN([C@H](C)CO)C(=O)c2cccc(NS(=O)(=O)c3ccc(Cl)cc3)c2O[C@@H]1CN(C)Cc1ccc(C(=O)Nc2ccccc2N)cc1,inactive
13,COCC(=O)N(C)C[C@@H]1Oc2cc(-c3ccc(C#N)cc3)ccc2S(=O)(=O)N([C@H](C)CO)C[C@@H]1C,inactive
14,C[C@@H]1CCCCO[C@H](CN(C)S(=O)(=O)c2ccc(Cl)cc2)[C@H](C)CN([C@H](C)CO)C(=O)c2cc(NC(=O)C3CCCCC3)ccc2O1,active
15,C[C@@H]1CN([C@@H](C)CO)C(=O)c2cccc(NC(=O)C3CCOCC3)c2O[C@@H]1CN(C)S(=O)(=O)c1ccc(F)cc1,inactive
16,CCCCC(=O)C1CCC(c2ccc(Cl)cc2)CC1 (centres undefined),inactive
17,CO[C@H]1CN(C)C(=O)c2cc(NC(=O)NC(C)C)ccc2OC[C@H](C)N(Cc2ccc(-c3ccccn3)cc2)C[C@@H]1C,active
18,C[C@@H]1CN([C@H](C)CO)C(=O)c2cc(NC(=O)Nc3ccc(F)cc3)ccc2O[C@@H](C)CCCCO[C@H]1CN(C)C(=O)Nc1ccccc1,inactive
19,Cc1ccc(S(=O)(=O)N[C@@H]2CC[C@@H](CC(=O)NCc3ccc(Cl)c(Cl)c3)O[C@@H]2CO)cc1,inactive
20,C=CCC[C@@H](Cc1ccc(F)cc1)C(=O)OC[C@@H](Cc1c[nH]c2ccccc12)NC(=O)[C@H](CC=C)CC(=O)N(CCO)Cc1ccccc1,active
21,COc1ccccc1C(=O)Nc1ccc2c(c1)C(=O)N(C)[C@@H]1CC[C@H](CC(=O)NCc3ccc(Cl)c(Cl)c3)O[C@H]1CO2,inactive
22,C[C@@H]1CN([C@H](C)CO)C(=O)c2cc(NC(=O)Nc3ccc4c(c3)OCO4)ccc2O[C@@H](C)CCCCO[C@H]1CN(C)Cc1ccc(Cl)c(Cl)c1,active

row,SMILES,cytotoxicity call
1,COc1ccc(NC(=O)N(C)C[C@H]2OCc3cnnn3CCCC(=O)N([C@H](C)CO)C[C@H]2C)c(OC)c1,inactive
2,O=S(=O)(O)NC1CCCCC1 [listing 2 of 2 here],active
3,CC(C)NCC(O)COc1ccc(CC(N)=O)cc1 (centres undefined),inactive
4,COc1ccc(CN(C)C[C@H]2OCCCC[C@H](C)Oc3ccc(NC(=O)CCC(F)(F)F)cc3C(=O)N([C@@H](C)CO)C[C@H]2C)cc1,inactive
5,Cc1ccc(S(N)(=O)=O)cc1,inactive
6,Cc1ccc(S(=O)(=O)Nc2ccc3c(c2)C(=O)N([C@H](C)CO)C[C@@H](C)[C@@H](CN(C)Cc2ccc(Oc4ccccc4)cc2)O3)cc1,active
7,C[C@@H]1CN([C@@H](C)CO)C(=O)c2cc(NC(=O)Nc3ccc(F)cc3)ccc2O[C@@H](C)CCCCO[C@@H]1CN(C)Cc1ccc2c(c1)OCO2,active
8,O=C(NCC(O)CO)c1c(I)c(C(=O)NCC(O)CO)c(I)c(N(CCO)C(=O)CO)c1I (centres undefined),active
9,CC(C)(C)c1csc(-c2ccc(-c3cccs3)s2)n1,inactive
10,COc1ccc(NC(=O)N(C)C[C@H]2Oc3ccc(NC(=O)Cn4cnnn4)cc3CC(=O)N([C@H](C)CO)C[C@H]2C)cc1,inactive
11,COc1ccc(S(=O)(=O)Nc2cccc3c2O[C@H](CN(C)Cc2ccc(Cl)c(Cl)c2)[C@@H](C)CN([C@@H](C)CO)C3=O)cc1,inactive
12,CC(C)CCC(=O)N1C[C@@H]2c3nc(N4CCOCC4)ncc3CS(=O)(=O)[C@H]2C1,inactive
13,C[C@@H]1CN([C@@H](C)CO)C(=O)Cc2cc(NC(=O)CCC(F)(F)F)ccc2O[C@@H]1CN(C)Cc1ccc(Oc2ccccc2)cc1,active
14,C[C@@H]1CCCCO[C@H](CN(C)C(=O)Nc2cccc3ccccc23)[C@@H](C)CN([C@H](C)CO)C(=O)c2cc(NC(=O)C3CCCCC3)ccc2O1,inactive
15,Cc1ccc(CSc2nnc(CCN)o2)cc1,active
16,C=CC[C@H](CC(=O)N(CCO)Cc1ccccc1)C(=O)NC[C@H](OC(=O)[C@@H](CC=C)Cc1ccc(F)cc1)c1ccccc1,inactive
17,CC(C)NC(=O)Nc1cccc2c1O[C@H](CN(C)S(=O)(=O)c1ccc(F)cc1)[C@@H](C)CN([C@H](C)CO)C2=O,inactive
18,CNC(=O)C[C@@H]1CC[C@H]2[C@@H](COC[C@@H](O)CN2C(=O)c2ccccn2)O1,inactive
19,NCc1cccc2c1OCC2,inactive
20,CC(C)N(C)C(=O)c1cccc(NC(=O)c2ccncc2)c1OCCCN(C)Cc1ccc(Oc2ccccc2)cc1,inactive
21,NNc1ccc2nncn2n1,inactive
22,C[C@H]1CCCCO[C@@H](CN(C)S(=O)(=O)c2ccc(Cl)cc2)[C@@H](C)CN([C@@H](C)CO)C(=O)c2cc(NS(=O)(=O)c3ccccc3)ccc2O1,inactive

row,SMILES,cytotoxicity call
1,C[C@@H]1CCCCO[C@@H](CN(C)Cc2ccccc2)[C@H](C)CN([C@H](C)CO)C(=O)c2cc(NC(=O)Nc3ccc(F)cc3)ccc2O1,inactive
2,Cc1noc(C)c1S(=O)(=O)Nc1ccc2c(c1)C(=O)N([C@H](C)CO)C[C@@H](C)[C@@H](CN(C)Cc1ccc3c(c1)OCO3)O2,inactive
3,CC(=O)O[C@H](C[C@H](O)[C@@](C)(CCC=C(C)C)O[C@H]1O[C@@H](CO)[C@@H](O)[C@@H](O)[C@@H]1O)/C(C)=C/COC[C@@H](O)[C@@H](O)[C@@H](O)[C@@H](O)CO,inactive
4,C[C@@H]1CN([C@@H](C)CO)C(=O)c2cccc(NC(=O)CCCCCC(=O)Nc3ccccc3N)c2O[C@H]1CN(C)C(=O)Nc1cccc2ccccc12,inactive
5,C[C@H]1CN([C@@H](C)CO)C(=O)c2cccc(NC(=O)Nc3ccc(F)cc3)c2O[C@@H]1CN(C)Cc1ccc(-c2ccccc2)cc1,inactive
6,O=C(C[C@@H]1CC[C@@H](NC(=O)CN2CCOCC2)[C@H](CO)O1)NCCc1ccccc1,inactive
7,CCOC(=O)[C@H]1CSCCN1,inactive
8,CC(C)NC(=O)Nc1cccc2c1O[C@H](CN(C)Cc1ccc3c(c1)OCO3)[C@@H](C)CN([C@@H](C)CO)C2=O,inactive
9,O=S(=O)(O)NC1CCCCC1 [listing 1 of 2 here],inactive
10,C[C@@H]1CN([C@@H](C)CO)C(=O)Cc2cc(NC(=O)NC3CCCCC3)ccc2O[C@@H]1CN(C)Cc1ccc(Oc2ccccc2)cc1,active
11,C[C@H](CO)N1C[C@H](C)[C@H](CN(C)C(=O)Nc2ccccc2)Oc2ccc(NC(=O)Nc3ccc(C(F)(F)F)cc3)cc2CC1=O,active
12,Cc1ccc(S(=O)(=O)Nc2cccc3c2O[C@@H](CN(C)CC2CC2)[C@@H](C)CN([C@@H](C)CO)C3=O)cc1,inactive
13,O=C(CN1CCOCC1)NCC[C@H]1CC[C@@H](NC(=O)c2ccccc2F)[C@@H](CO)O1,inactive
14,C[C@H]1CN([C@@H](C)CO)C(=O)c2cccc(NC(=O)c3ccc(-c4nccs4)cc3)c2O[C@@H]1CN(C)Cc1ccc(C(F)(F)F)cc1,active
15,C[C@H]1CN([C@@H](C)CO)C(=O)c2cccc(NS(=O)(=O)c3ccc(Cl)cc3)c2O[C@H]1CN(C)Cc1ccc(Cl)c(Cl)c1,inactive
16,C[C@@H]1CN([C@H](C)CO[Si](C)(C)C(C)(C)C)C(=O)c2cc(NC(=O)Nc3ccccc3)ccc2O[C@@H](C)CCCCO[C@H]1CN(C)S(=O)(=O)c1ccc(F)cc1,inactive
17,O=C(C[C@H]1CC[C@H]2[C@@H](COC[C@H](O)CN2Cc2ccccc2F)O1)N[C@H]1CCN(Cc2ccccc2)C1,inactive
18,CC(=O)O[C@@H]1[C@H](OC(C)=O)N(C)C(=O)N1C,inactive
19,COc1ccc(CN(C)C[C@H]2Oc3c(NC(=O)Nc4cccc5ccccc45)cccc3C(=O)N([C@H](C)CO)C[C@H]2C)cc1,inactive
20,C[C@@H]1CN([C@@H](C)CO)C(=O)c2cccc(NC(=O)c3ccc(-c4nccs4)cc3)c2O[C@@H]1CN(C)C(=O)Nc1ccc(C(F)(F)F)cc1,active
